Compounds with a hit are over-represented: about 3.9% of the library has one in this group of screens.
ERK AVP inh: inhibitors of vasopressin-stimulated ERK signaling pathway; HEK293-V1b, vasopressin-stimulated pERK AlphaScreen; Potency, µM (titrated, usually from 57.5 µM), for the others: top-dose activity, negative = inhibition, most hits filed as inhibitors; actives 0.99% (n = 72,000); AID 995; note: potency is the fitted concentration of half-maximal effect; % is set by controls: 0 for no effect and ±100 for the full control effect; nearly all actives have a fitted effect of over 55% in size
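HEK293 cells stably expressing V1b receptor, preincubated 30 min at 37 °C with compound, then stimulated 5 min with 25 nM vasopressin. Phospho-ERK by AlphaScreen SureFire after 5 h RT; normalized to DMSO and vasopressin; AC50 by Hill fit.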
Caspase-1 inhib: blocks human caspase-1 allosterically or competitively | Potency, µM (doses to about 57.5 µM), for inactives: top-dose activity change, negative = inhibition, hits mostly inhibitors | AID 900 | actives 0.03% (n = 75,000) | Caspase-1 enzyme, Ac-WEHD-AFC fluorogenic rate | P29466;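 note: potency is the fitted concentration of half-maximal effect; plate controls were vehicle for no effect and no substrate for full effect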
Tau filament bind: tau filament binding; AID 596; actives 2% (n = 71,000); Potency, µM (highest dose often 57.1 µM), for the others: at the highest dose activity change, negative = inhibition; P10636; recombinant tau filaments, thioflavin S fluorescence, 15 h; filaments grown with octadecylsulfate alongside compound;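 note: potency is the fitted concentration of half-maximal effect; % is set by controls: 0 for no effect and ±100 for the full control effect; actives lower thioflavin S fluorescence by blocking filaments or displacing dye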
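ThS-based fibril read: tau 1 uM final, inducer ODS 30 uM final, 37 C for 15 h, ex 450/em 510 nm.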
ALOX15 inhib: inhibitors of human 15-lipoxygenase (ALOX15). P16050. AID 887. Potency, µM (doses to about 57.1 µM), inactives show at the highest dose activity change, negative = inhibition, usual class: inhibitors. purified 15hLO-1, xylenol orange hydroperoxide absorbance. actives 1.4% (n = 74,000); note: potency is the fitted concentration of half-maximal effect; % is set by controls: 0 for no effect and ±100 for the full control effect; nearly all actives have a fitted effect of over 55% in size
Target sequence (P16050 whole entry, looked up): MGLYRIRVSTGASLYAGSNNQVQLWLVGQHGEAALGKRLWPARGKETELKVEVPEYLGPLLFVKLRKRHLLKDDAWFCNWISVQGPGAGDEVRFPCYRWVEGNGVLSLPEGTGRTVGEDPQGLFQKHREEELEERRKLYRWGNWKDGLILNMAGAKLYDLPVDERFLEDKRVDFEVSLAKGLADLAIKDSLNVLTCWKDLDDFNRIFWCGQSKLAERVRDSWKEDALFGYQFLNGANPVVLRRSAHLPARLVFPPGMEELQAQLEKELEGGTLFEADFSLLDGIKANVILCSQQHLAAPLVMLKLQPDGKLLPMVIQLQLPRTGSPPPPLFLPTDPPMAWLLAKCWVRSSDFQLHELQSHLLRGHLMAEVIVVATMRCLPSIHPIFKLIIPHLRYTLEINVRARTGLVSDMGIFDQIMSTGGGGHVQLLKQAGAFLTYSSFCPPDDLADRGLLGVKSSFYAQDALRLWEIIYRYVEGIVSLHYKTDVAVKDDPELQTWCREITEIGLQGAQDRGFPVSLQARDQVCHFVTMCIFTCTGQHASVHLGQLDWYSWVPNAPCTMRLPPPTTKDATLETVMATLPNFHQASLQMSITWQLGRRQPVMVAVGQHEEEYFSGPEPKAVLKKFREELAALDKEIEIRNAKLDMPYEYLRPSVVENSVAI
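Purified human 15hLO-1 (40 nM) in 25 mM Hepes pH 7.5, 0.01% Triton X-100, preincubated 15 min RT with compound, then 50 uM arachidonic acid for 6 min. Hydroperoxide read by ferrous/xylenol orange, 30 min; 573/405 nm absorbance ratio gave progress.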
Casp7 inh: allosteric or competitive inhibitors of human caspase-7; P55210; recombinant caspase-7, Ac-DEVD-AFC fluorescence rate; Potency, µM (highest dose often 57.5 µM), for the others: at the highest dose activity change, negative = inhibition, hits mostly inhibitors; actives 0.02% (n = 75,000); active = well fitted inhibition curve with a large enough effect in the main read-out, with a control signal flat, not every such curve was filed as active; inconclusive = small, poorly fitted or top-dose-only effect, or a change in a side signal; note: potency is the fitted concentration of half-maximal effect; % of control where 0% means no effect
Tau ThS bind: displaces Thioflavin S from human tau filaments; AID 911; Potency, µM; shares compounds with Tau filament bind; actives 40% (n = 60); recombinant tau filaments, Thioflavin S fluorescence displacement; calls by dose curve
aSyn ThS displ: compounds binding human alpha-synuclein fibrils, displacing Thioflavin S; shares compounds with Tau filament bind; recombinant alpha-synuclein fibrils, ThS fluorescence displacement; Potency, µM; actives 40% (n = 60); AID 937; calls by dose curve
Abeta ThS bind: displaces Thioflavin S from Abeta1-42 fibrils; shares compounds with Tau filament bind; Abeta1-42 fibrillization, thioflavin S fluorescence, overnight 37 C; Potency, µM; actives 50% (n = 60); AID 956; calls by dose curve
* = called active by the depositor; i = inactive; ? = inconclusive; . = no result shown; [ ] = remark or other dose. Unless noted, calls come from the whole dose curve; as a rule, active = well fitted curve in the direction sought with a large enough effect; inconclusive = small, poorly fitted or top-dose-only effect, or another doubt; inactive = no such curve, though single readings can be large; an effect the other way counts as inactive or inconclusive.

SMILES	ERK AVP inh	Caspase-1 inhib	Tau filament bind	ALOX15 inhib	Casp7 inh	others
Nc1cc(Cl)ccc1O	?	-6%	?	1.6µM*	-10%
O=c1cccc2n1C[C@@H]1C[C@H]2CN2CCCC[C@H]12	.	.	32µM*	.	.
CN1C[C@H](C(=O)N[C@]2(C)O[C@@]3(O)[C@@H]4CCCN4C(=O)[C@H](Cc4ccccc4)N3C2=O)C=C2c3cccc4[nH]cc(c34)C[C@H]21	?	.	i	2.5µM*	?
Nc1ccc(Cl)cc1N	4%	-3%	2.5µM*	?	-2%
C[C@@H]1O[C@H]1P(=O)(O)O	62%	1%	-4%	0%	1%
NCCCN1CCN(c2ccccc2)CC1	-8%[11.5 µM]	5%[11.5 µM]	1%[11.4 µM]	9%[11.4 µM]	-2%[11.5 µM]
CCCCC/C=C\C/C=C\C/C=C\C/C=C\CCCC(=O)NCC(=O)O	15%	-3%	32%	2.5µM*	-10%
CN(C)Cc1c[nH]c2ccccc12	16%	1%	?	3%[25.6 µM]	2%
COc1ccc2c(c1)CCC1[C@@H]2CCC2(C)[C@@H](NCCCCCCN3C(=O)C=CC3=O)CC[C@@H]12 (some centres undefined)	7%	2%	?	13µM*	1%
O=c1cccc2n1CC1CC2CN2CCCC[C@H]12 (some centres undefined)	-10%	-1%	.	-4%[25.6 µM]	-3%
CCCCC/C=C\C/C=C\C/C=C\C/C=C\CCCC(=O)Nc1ccc(O)cc1	-1%	-5%	32µM*	0.25µM*	-6%
CCCN1CC[C@@H]2c3cc(O)ccc3CC[C@H]21	3%	1%	-10%	4%	1%
CC(C)[C@@]1(NC(=O)[C@@H]2C[C@H]3c4cccc5[nH]cc(c45)C[C@@H]3N(C)C2)O[C@@]2(O)[C@H]3CCCN3C(=O)[C@H](Cc3ccccc3)N2C1=O	?	-7%	?	?	-1%
CNC(C)(C)Cc1ccccc1	2%	-4%	-16%[25.6 µM]	-5%	0%
Cc1c([C@@H](C)[C@H]2NC[C@H](C)C[C@@H]2O)ccc2c1C[C@@H]1[C@H]2CC=C2C[C@@H](O)CC[C@@]21C	3%[11.5 µM]	2%[11.5 µM]	-1%[11.4 µM]	31%[11.4 µM]	-2%[11.5 µM]
CN[C@H]1[C@H](C)O[C@@H](O[C@@H]2C/C=C(/C)C/C(C)=C\C=C/CC[C@@H](C)CNC(=O)/C=C\C=C/[C@H]2C)C[C@@H]1O	.	.	196%[11.4 µM]	.	.
Clc1ccc(N2C[C@H]3CC[C@@H](C2)N3)nn1	9%	-2%	7%	11%	2%
COP(=S)(OC)SCn1nnc2ccccc2c1=O	32µM*	1%	.	13µM*	-4%
C[C@@H](CO)NC(=O)[C@H]1C=C2c3cccc4[nH]cc(c34)C[C@H]2N(C)C1	.	.	41%	.	.
COc1cc(N)ccc1Cc1ccc(N)cc1OC	?	0%	25µM*	-2%	0%
COc1cc(OC)c(/C=C2/C(=O)Nc3ccccc32)c(OC)c1	?	-3%	-29%	-6%	0%	Tau ThS bind=i;aSyn ThS displ=i;Abeta ThS bind=i
CCC(=Nc1ccc(OC)cc1OC)c1c(O)n(C2CCCCC2)c(=O)[nH]c1=O	-28%	-7%	10µM*	?	-13%
COc1ccc(P2(=O)Nc3ccccc3N2)cc1	?	-5%	16µM*	?	-4%
Nc1cc(Cl)ccc1Cl	7%	0%	-1%	-5%	0%
C=C[C@@H]1CN2CC[C@H]1C[C@H]2[C@@H](O)c1ccnc2ccccc12	.	.	-11%	.	.
SMILES	ERK AVP inh	Caspase-1 inhib	Tau filament bind	ALOX15 inhib	Casp7 inh	others
COc1ccc(C=O)cc1	12%	-2%	4%	3%	2%
C[C@@H]1O[C@@H](O[C@H]2C[C@@H](O)[C@]3(CO)[C@@H]4[C@@H](O)C[C@]5(C)[C@H]([C@@H]6COC(=O)C6)CC[C@@]5(O)[C@H]4CC[C@@]3(O)C2)[C@H](O)[C@H](O)[C@@H]1O	4%	1%	-9%	-4%	1%
COc1ccc(N2CCN(CCCN)CC2)cc1	-19%	0%	20µM*	3%	-2%
CN(N=O)c1cc(O)ccc1O	-13%	?	?	16µM*	1%
CN1C[C@H](C(=O)N[C@]2(C)O[C@@]3(O)[C@H]4CCCN4C(=O)[C@H](Cc4ccccc4)N3C2=O)C[C@H]2c3cccc4[nH]cc(c34)C[C@@H]21	-8%	0%	?	13µM*	-2%
c1ccc2c(CCNC3=NCCC3)c[nH]c2c1	-14%	2%	-2%	13µM*	1%
CN1CC[C@@H]2CN3CCc4cccc(c43)[C@H]2C1	-18%	2%	-37%	13µM*	0%

Screening results from PubChem.
